The source made the active and inactive calls. Unless noted, how the calls were made is not given here.

Here are results for twelve molecules from PubChem BioAssay.

Test [1] in a line: HepG2 liver cancer cell viability effects, profiling panel, resazurin fluorescence, 24 h, PK04 Diversity Set (AID 1172). Further: test concentration not given here. To be noted: higher = more signal.
Test [2] is described as follows: basal S. cerevisiae growth modulation, no modifier, primary screen, OD600, strain BY4716, 24 h, basal condition (AID 1173). To be noted: OD600, 24 h, higher = more signal, called active from +8 up or from −8 down.
Test [3] in a line: MM1S myeloma cell viability, profiling panel, resazurin fluorescence, basal, 24 h, PK04 Diversity Set (AID 1174). Further: test concentration not given here. To be noted: higher = more signal, called active from +8 up or from −8 down.
Test [4] concerns the target Dihydroorotate dehydrogenase (quinone), mitochondrial (Plasmodium falciparum (isolate 3D7)) (UniProt Q08210). Description: PfDHODH enzyme inhibitors, primary screen, biochemical, C-terminal His tag, absorbance 600 nm (AID 1175).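 Further: recombinant parasite enzyme with a five histidine tag at its C terminus; test concentration not given here.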 The settings on record: DCIP absorbance 600 nm, higher = more signal, called active from +8 up or from −8 down.
A short description of test [5]: P. aeruginosa biofilm formation inhibitors, primary screen, strain PAO1, LB-PBS medium, absorbance 600 nm (AID 1176). Further: test concentration not given here. To be noted: P. aeruginosa PAO1 growth/biofilm, A600, 12 h; higher = more signal.
Test [6] is described as follows: S. cerevisiae RM11-1a growth modifiers, primary screen, strain RM11-1a, OD600, basal, 24 h (AID 1177).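 Further: cultures grown under basal conditions with no added stressor; test concentration not given here.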 To be noted: OD600, 24 h, higher = more signal, called active from +8 up or from −8 down.
The nature of test [7]: E. coli acrAB mutant growth effects, primary screen, E. coli filamentation inducers, strain DRC39, OD650, 24 h (AID 1178).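 Further: growth measured as culture turbidity by optical density at 650 nm; test concentration not given here.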 The settings on record: higher = more signal, called active from +8 up or from −8 down.
A short description of test [8]: E. coli acrAB mutant growth effects, primary screen, E. coli filamentation inducers, strain DRC39, OD650, 48 h (AID 1179).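 Further: screen aims at cell division blockers that make cells filament.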 To be noted: E. coli DRC39 delta-acrAB growth, higher = more signal, called active from +8 up or from −8 down.
The nature of test [9]: RPMI8226 myeloma cell viability, profiling panel, resazurin fluorescence, basal, 24 h, PK04 Diversity Set (AID 1180).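 Further: RPMI8826 multiple myeloma cell line at 5000 cells per well; test concentration not given here.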 To be noted: higher = more signal.
The target in test [10] is E3 ubiquitin-protein ligase XIAP (Homo sapiens) (UniProt P98170). The test is described as follows: XIAP binders, primary screen, biophysical, small-molecule microarray, fluorescence 635 nm (AID 1181).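 Further: score merges 667 nm emission and signal to noise over triplicate slides.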 The settings on record: small-molecule microarray binding, higher = more signal.
E3 ubiquitin-protein ligase XIAP (Homo sapiens), sequence (P98170 whole entry, looked up): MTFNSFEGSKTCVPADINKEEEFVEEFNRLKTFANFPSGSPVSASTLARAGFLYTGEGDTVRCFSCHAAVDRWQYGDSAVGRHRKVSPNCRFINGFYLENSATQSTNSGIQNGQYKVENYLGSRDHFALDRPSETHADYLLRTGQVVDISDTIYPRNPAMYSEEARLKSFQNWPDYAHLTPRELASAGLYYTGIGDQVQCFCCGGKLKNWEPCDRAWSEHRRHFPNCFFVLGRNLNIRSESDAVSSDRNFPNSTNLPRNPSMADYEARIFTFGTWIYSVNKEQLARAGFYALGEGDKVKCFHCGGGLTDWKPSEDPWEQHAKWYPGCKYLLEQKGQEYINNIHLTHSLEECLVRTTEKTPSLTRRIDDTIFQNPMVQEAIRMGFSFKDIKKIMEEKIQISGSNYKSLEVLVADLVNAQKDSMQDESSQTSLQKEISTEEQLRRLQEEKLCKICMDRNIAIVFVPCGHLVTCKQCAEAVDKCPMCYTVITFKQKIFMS

Dihydroorotate dehydrogenase (quinone), mitochondrial (Plasmodium falciparum (isolate 3D7)), sequence (Q08210 whole entry, looked up): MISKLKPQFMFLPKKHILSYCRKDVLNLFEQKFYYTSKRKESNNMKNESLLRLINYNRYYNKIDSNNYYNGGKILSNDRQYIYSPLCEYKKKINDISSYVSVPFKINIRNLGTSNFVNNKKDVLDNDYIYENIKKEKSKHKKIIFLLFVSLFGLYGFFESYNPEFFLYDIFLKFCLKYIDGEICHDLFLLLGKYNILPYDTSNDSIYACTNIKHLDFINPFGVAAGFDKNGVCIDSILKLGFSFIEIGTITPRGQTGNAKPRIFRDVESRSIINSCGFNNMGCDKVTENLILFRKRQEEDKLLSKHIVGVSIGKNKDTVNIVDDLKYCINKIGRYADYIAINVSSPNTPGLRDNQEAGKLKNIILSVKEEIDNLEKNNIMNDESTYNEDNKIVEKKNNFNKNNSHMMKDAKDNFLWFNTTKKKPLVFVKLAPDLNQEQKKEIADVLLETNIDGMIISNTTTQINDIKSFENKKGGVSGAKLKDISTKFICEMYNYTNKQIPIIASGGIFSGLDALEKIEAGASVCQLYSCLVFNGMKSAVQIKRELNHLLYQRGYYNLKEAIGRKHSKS

Consider `COc1ccc(NC(=O)O[C@H]2[C@H](OC(=O)c3cc4ccccc4[nH]3)[C@@H](OC(=O)c3cc4ccccc4[nH]3)[C@@H](OC)O[C@@H]2CO)cc1`, for which the z-score in test [1] is -1.08; in [2], -0.302 (inactive); in test [3], -1.68 (inactive); in [5], 0.305 (inactive); in test [6], -0.575 (inactive); in test [7] it was 1.13 (inactive). Besides, the values for the z-score in [8] and in [9] were 1.53 (inactive) and -1.69, respectively. The composite z-score in test [4] was -0.558 (inactive); in test [10] it was 0.103.
In the case of `COc1ccc(C#Cc2ccc3c(c2)[C@]2(C(=O)N3)[C@H](c3ccc(O)cc3)N3[C@H](c4ccccc4)[C@H](c4ccccc4)OC(=O)[C@H]3[C@@H]2C(=O)N2CCc3cc(OC)c(OC)cc3C2)cc1`, the z-score in test [1] is 0.449; in [2], 1.14 (inactive); in test [3] it was -0.309 (inactive); in [5] it was 1.37 (inactive); in [6], 0.816 (inactive); in test [7], -0.101 (inactive). Moreover, the z-score in [8] was 0.304 (inactive); in test [9] it was -0.333. Also, the composite z-score in [4] was -0.103 (inactive); in [10], -0.0582.
`C[C@H]1C2[C@H](Cc3ccccc3)NC(=O)[C@]23C(=O)NCC(=O)N2CCC[C@H]2C(=O)NC/C=C/CCC/C=C/C3[C@@H]2O[C@]12C` (stereo not given in full): the z-score in [1] is -1.11; in test [2] it was -1.17 (inactive); in test [3], -0.111 (inactive); in test [5], -0.578 (inactive); in test [6] it was -0.0879 (inactive); in test [7] it was 1.2 (inactive). In addition, the z-score in test [8] is 0.601 (inactive); in [9], 0.277. The composite z-score in test [4] is -0.0305 (inactive); in [10], -0.152.
With `C=CC[C@@]1(C(=O)N2CCCCC2)N=C(c2ccc(OCCCO)cc2)O[C@@H]1c1ccccc1N=[N+]=[N-]`, the z-score is -0.355 in [1]; -1.02 (inactive) in test [2]; -1.62 (inactive) in test [3]; 0.302 (inactive) in test [5]; 0.597 (inactive) in [6]; 0.985 (inactive) in [7]. Moreover, the z-score in [8] is -0.682 (inactive); in test [9] it was -0.963. Further, the composite z-score in [4] was 0.479 (inactive); in [10], 0.13.
On to `[N-]=[N+]=Nc1ccccc1C[C@]1(C(=O)NCc2ccccc2)N=C(c2ccc(OCCCO)cc2)O[C@H]1c1ccccc1N=[N+]=[N-]`, for which the z-score in test [1] is -1.17; in [2] it was 0.371 (inactive); in test [3] it was -3.49 (inactive); in [5], 1.13 (inactive); in [6], 0.879 (inactive); in [7] it was -0.377 (inactive). Moreover, the z-score in [8] was -0.0802 (inactive); in [9] it was -2.83. In addition, the composite z-score in test [4] is 0.535 (inactive); in test [10] it was 0.0097.
As to `CCCC[C@H]1C[C@@H]1[C@@H]1N(P(=O)(c2ccccc2)c2ccccc2)C[C@@](O)(c2ccccc2)CC12CC2`, the z-score in test [1] was 2.63; in [2] it was -0.763 (inactive); in test [3] it was 1.07 (inactive); in test [5], 0.122 (inactive); in test [6], 0.781 (inactive); in [7], -0.446 (inactive). Further, the z-score in test [8] is -0.412 (inactive); in test [9], -1.79. The composite z-score in test [4] was -0.244 (inactive); in test [10] it was 0.0447.
`CCCCC(=C=CC[C@@H](O)c1cccc(OCCO)c1)C[C@@H](O)c1ccccn1`: the z-score in test [1] was 0.599; in test [2], -1.56 (inactive); in test [3] it was 0.0382 (inactive); in [5], 0.968 (inactive); in test [6] it was 0.129 (inactive); in [7], 0.584 (inactive). In addition, the z-score in [8] is 0.493 (inactive); in test [9] it was 0.695. The composite z-score is -1.42 (inactive) in [4] and -0.102 in [10].
Consider `COCCOC(=O)N1C(=O)[C@@]2(c3ccccc31)[C@H](C(=O)N1CCc3cc(OC)c(OC)cc3C1)[C@H]1C(=O)O[C@H](c3ccccc3)[C@H](c3ccccc3)N1[C@@H]2c1ccc(O)cc1`, for which the z-score was 0.349 in test [1]; 0.296 (inactive) in [2]; 0.173 (inactive) in test [3]; 2.16 (inactive) in test [5]; 1.13 (inactive) in test [6]; -0.157 (inactive) in test [7]. Further, the z-score in test [8] was 0.549 (inactive); in test [9], -0.111. Further, the figures for the composite z-score in test [4] and in test [10] were -0.974 (inactive) and 0.116, respectively.
Regarding `C[N+](C)(C)CCCCCCNC(=O)[C@H]1C[C@H]2C(=O)N[C@@H](Cc3ccccc3)C(=O)N2[C@H]1c1cccc(OCCO)c1`, the z-score was 0.384 in test [1]; 0.0938 (inactive) in [2]; 0.313 (inactive) in [3]; 0.255 (inactive) in test [5]; 0.548 (inactive) in [6]; 0.395 (inactive) in test [7]. Also, the figures for the z-score in [8] and in test [9] were 0.551 (inactive) and 0.23, respectively. The composite z-score in test [4] is -1.22 (inactive); in test [10] it was -0.144.
In the case of `C=C(CCCC)/C(=C/C[C@H](OC(C)=O)c1ccccc1OCCO)c1cnc2ccccc2c1`, the z-score is -0.671 in [1]; -0.468 (inactive) in test [2]; -1.37 (inactive) in test [3]; 0.26 (inactive) in test [5]; 1.15 (inactive) in test [6]; -0.709 (inactive) in test [7]. Further, the z-score in test [8] was -0.742 (inactive); in test [9], -0.905. Also, the composite z-score in [4] was -5.76 (inactive); in test [10] it was -0.13.
On to `COCCCNC(=O)[C@@]1(Cc2ccccc2)N=C(c2ccc(OCCCO)cc2)O[C@H]1c1ccccc1CN=[N+]=[N-]`, for which the z-score was -0.708 in [1]; -0.176 (inactive) in test [2]; -0.78 (inactive) in [3]; 0.95 (inactive) in test [5]; 0.499 (inactive) in test [6]; 0.0347 (inactive) in test [7]. In addition, the z-score in [8] was 0.134 (inactive); in test [9] it was -1.22. Also, the results for the composite z-score in [4] and in test [10] were -0.453 (inactive) and 0.0607, respectively.
With `COCCOC(=O)N1C(=O)[C@@]2(c3cc(C#CCCO)ccc31)[C@H](c1ccc(O)cc1)N1[C@H](c3ccccc3)[C@H](c3ccccc3)OC(=O)[C@H]1[C@@H]2C(=O)N1CCN(c2ncccn2)CC1`, the z-score in test [1] was 1.36; in test [2] it was 0.467 (inactive); in [3], -0.0402 (inactive); in test [5], 0.541 (inactive); in [6] it was 0.035 (inactive); in test [7], -0.235 (inactive). In addition, the z-score in [8] was -0.62 (inactive); in test [9], 0.783. Moreover, the composite z-score in [4] was -0.235 (inactive); in test [10], 0.17.
